Experimental data taken from PubChem BioAssay (Tox21).
Several values for one entry are separate records, joined by “and”; a condition that tells them apart may be missing. Equal entries are not always repeated. Inconclusive results are not listed. Entries that show only a call come without a potency. A structure can be active in one record and inactive in another. Activity calls are given as the source filed them. Calls follow the shape of the dose curve; as a rule, active = well fitted cell-killing curve with a large enough effect in the repeat runs; inconclusive = weak or mixed curves; inactive = flat fitted curve, though single readings scatter.

Test: qHTS RealTime-Glo MT Cell Viability Assay in HepG2 cells - 24 hour (AID 1224867); also: nearly all actives have a fitted effect of over 50% in size
Settings: RealTime-Glo luminescence; series mostly up to 76.8 µM
Source text: U.S. Tox21 Program National Center for Advancing Translational Sciences [NCATS] NIH Chemical Genomics Center [NCGC] U.S. Environmental Protection Agency [EPA] National Institutes of Environmental Health Sciences [NIEHS] National Toxicology Program [NTP] U.S. Food and Drug Administration [FDA] Tox21 Assay Overview: Measure of cell viability is critical in the cell-base assay. Analysis of cell viability is necessary for the characterization of cell responses to cytotoxic drugs and environmental stress. A RealTime-Glo MT Cell Viability Assay to monitor cell viability in real time of continues cell culture during 40 hours of compound treatment was used to screen Tox21 10K library compounds in HepG2 cells. The RealTime-Glo MT Cell Viability Assay is a nonlytic, homogeneous, bioluminescent method to measure cell viability in real time using a simple, plate-based method. The assay involves adding NanoLuc luciferase and a cell-permeant prosubstrate to cells in culture. Viable cells reduce the proprietary prosubstrate to generate a substrate for NanoLuc luciferase. This substrate diffuses from cells into the surrounding culture medium, where it is rapidly used by the NanoLuc Enzyme to produce a luminescent signal. The signal correlates with the number of viable cells, making the assay well suited for cytotoxicity studies.
Tox21 Assay Protocol Summary: The mixture of HepG2 cell suspension and reagents were dispensed at 600cells/6 ul/well in 1536-well tissue culture treated black solid bottom plates using a Multidrop dispenser. After the assay plates were incubated at a 37 C/5% CO2 incubator for 5 hours, 23 nL of compounds dissolved in DMSO, positive and negative controls was transferred to the assay plate by a pintool work station. The plates were incubated at 37 C for 40 hours. The luminescence intensity were measured at 0h, 8h, 16h, 24h, 32h and 40h time points using ViewLux plate reader during compound treatment.
Potency is read from the fitted curve at half-maximal effect.

**Q.** With `C=C(C#N)C(=O)OCC` as the compound, how does the Potency read?
**A.** The Potency was “inactive”.

**Q.** For `OCC#CCO`, which Potency is on record?
**A.** Its Potency is “inactive”.

**Q.** Which Potency does the source give for `CCCCCCCCCCCCN` here?
**A.** The Potency was “inactive and 24.5 µM (active)”.

**Q.** Which Potency does the source give for `O=C(Cl)c1c(Cl)c(Cl)c(C(=O)Cl)c(Cl)c1Cl` here?
**A.** The Potency was “inactive”.

**Q.** Which Potency does the source give for `CC1Cc2ccccc2N1NC(=O)c1ccc(Cl)c(S(N)(=O)=O)c1` (stereo not given) here?
**A.** Its Potency is “inactive”.

**Q.** With `Cc1ccc(C)c(C)c1` as the compound, how does the Potency read?
**A.** The Potency was “inactive”.

**Q.** For `O=Nc1ccc(O)cc1`, which Potency is on record?
**A.** The Potency was “inactive”.

**Q.** Which Potency does the source give for `C/C=C(C)/C=C/C=C(C)C` here?
**A.** The Potency was “inactive”.

**Q.** For `CCC(C)C=O` (stereo not given), which Potency is on record?
**A.** The Potency was “inactive”.

**Q.** Which Potency does the source give for `CC(C)(C)C(=O)C1C(=O)c2ccccc2C1=O` here?
**A.** Its Potency is “inactive”.

**Q.** For `O=C1N=C(O)CN1/N=C/c1ccc(-c2ccc([N+](=O)[O-])cc2)o1`, which Potency is on record?
**A.** The Potency was “inactive”.

**Q.** Which Potency does the source give for `CC(C)(CO)COC(=O)C(C)(C)CO` here?
**A.** Its Potency is “inactive”.

**Q.** For `Clc1ccc(Cl)c(Cl)c1Cl`, which Potency is on record?
**A.** The Potency was “inactive”.

**Q.** With `CCC(=O)O` as the compound, how does the Potency read?
**A.** Its Potency is “inactive”.

**Q.** With `OC1CCCC1` as the compound, how does the Potency read?
**A.** The Potency was “inactive”.

**Q.** For `COC(=O)Nc1nc2ccc(Sc3ccccc3)cc2[nH]1`, which Potency is on record?
**A.** Its Potency is “inactive”.

**Q.** For `C=C(C)C(=O)OCCC[Si](OC)(OC)OC`, which Potency is on record?
**A.** The Potency was “inactive”.

**Q.** Which Potency does the source give for `CC(=O)CCc1ccccc1` here?
**A.** Its Potency is “inactive”.

**Q.** With `NC(=O)NNc1ccccc1` as the compound, how does the Potency read?
**A.** Its Potency is “inactive”.

**Q.** Which Potency does the source give for `C=C(C)C(=O)OCCCCCCCCCCCC` here?
**A.** Its Potency is “inactive”.

**Q.** For `CCCCOCCOCCOC(=O)CCCCC(=O)OCCOCCOCCCC`, which Potency is on record?
**A.** The Potency was “inactive”.

**Q.** Which Potency does the source give for `CC(C)NCC(O)COc1cccc2ccccc12` (stereo not given) here?
**A.** The Potency was “inactive”.

**Q.** For `CC1=CC[C@H]2C[C@@H]1C2(C)C`, which Potency is on record?
**A.** Its Potency is “inactive”.

**Q.** With `CC(=O)[C@@]1(O)CC[C@H]2[C@@H]3CCC4=CC(=O)CC[C@]4(C)[C@H]3CC[C@@]21C` as the compound, how does the Potency read?
**A.** Its Potency is “inactive”.

**Q.** Which Potency does the source give for `CCCCCCOC(C)=O` here?
**A.** Its Potency is “inactive”.

**Q.** Which Potency does the source give for `Oc1c(Cl)cc(Cl)c(Cl)c1Cl` here?
**A.** Its Potency is “inactive”.

**Q.** With `Nc1nc2ncc(CNc3ccc(C(=O)N[C@@H](CCC(=O)O)C(=O)O)cc3)nc2c(=O)[nH]1` as the compound, how does the Potency read?
**A.** Its Potency is “inactive”.

**Q.** For `OC[C@@H](O)[C@H](O)[C@H](O)[C@@H](O)CO`, which Potency is on record?
**A.** The Potency was “inactive”.

**Q.** Which Potency does the source give for `CCCCC(CC)C(=O)OCCOCCOCCOC(=O)C(CC)CCCC` (stereo not given) here?
**A.** Its Potency is “inactive”.

**Q.** Which Potency does the source give for `Nc1cc(-c2ccncc2)c[nH]c1=O` here?
**A.** The Potency was “inactive”.

**Q.** Which Potency does the source give for `C[C@@H](O)[C@H]1C(=O)N2C(C(=O)O)=C(S[C@@H]3CN[C@H](C(=O)N(C)C)C3)[C@H](C)[C@H]12` here?
**A.** The Potency was “inactive”.

**Q.** For `NCCNCCNCCNCCN`, which Potency is on record?
**A.** The Potency was “inactive”.

**Q.** With `O=S(=O)(O)CCS` as the compound, how does the Potency read?
**A.** The Potency was “inactive”.

**Q.** Which Potency does the source give for `CC1(C)O[C@@H]2C[C@H]3[C@@H]4C[C@H](F)C5=CC(=O)CC[C@]5(C)[C@H]4[C@@H](O)C[C@]3(C)[C@]2(C(=O)CO)O1` here?
**A.** The Potency was “inactive”.

**Q.** With `O=C(O)c1ccc([N+](=O)[O-])cc1` as the compound, how does the Potency read?
**A.** Its Potency is “inactive”.

**Q.** Which Potency does the source give for `O=[N+]([O-])c1cc(N(CCO)CCO)ccc1NCCO` here?
**A.** Its Potency is “inactive”.

**Q.** Which Potency does the source give for `Cc1cc(Cc2ccc(N)c(C)c2)ccc1N` here?
**A.** The Potency was “inactive”.

**Q.** For `CCCCC(CC)COC(=O)/C=C\C(=O)OCC(CC)CCCC` (stereo not given), which Potency is on record?
**A.** The Potency was “inactive”.

**Q.** For `Cc1ccc(N)c(S(=O)(=O)O)c1`, which Potency is on record?
**A.** Its Potency is “inactive”.

**Q.** For `NC(=O)/N=N/C(N)=O`, which Potency is on record?
**A.** Its Potency is “inactive”.
